# Shown are actives, neighbours in structure and some others; about 3.4% of the full set was active somewhere.
# TEAD-YAP block – TEAD-YAP interaction inhibition. 640,000 compounds, 1.4% hits. HEK-TIYL cells, TEAD-Gal4/YAP UAS-luciferase luminescence. inhibition, % at 9.12 µM; in the data active means inhibition above about 32%;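 further: 0% = median of test compound wells and 100% = reference inhibitor wells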
# MITF inh – inhibitors of human MITF; O75030; AlphaScreen MITF homodimerization, bead proximity signal; inhibition, % at 2.6 µM; 650,000 compounds, 0.91% hits; AID 1259374; in the data active means inhibition above about 50%;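 further: 0% = vehicle wells with protein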
# FBW7 act – activators of human E3 ligase FBW7 | 650,000 compounds, 0.13% hits | normalized activity (activation), % at 26.1 µM | AlphaScreen FBW7–phospho-cyclin E peptide binding, activator screen | Q969H0; in the data active means normalized activity above about 1.9%;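 further: purified mutant Fbw7 with reduced substrate affinity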
# GPR151 activ – human GPR151 activation. Q8TDV0. PathHunter beta-arrestin GPR151 cells, luminescence. activation, % at 11.2 µM. 650,000 compounds, 1% hits; in the data active means activation above about 4.9%;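 further: 0% = median of compound wells and 100% = cells with positive control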
# Target sequence (Q8TDV0 whole entry, looked up): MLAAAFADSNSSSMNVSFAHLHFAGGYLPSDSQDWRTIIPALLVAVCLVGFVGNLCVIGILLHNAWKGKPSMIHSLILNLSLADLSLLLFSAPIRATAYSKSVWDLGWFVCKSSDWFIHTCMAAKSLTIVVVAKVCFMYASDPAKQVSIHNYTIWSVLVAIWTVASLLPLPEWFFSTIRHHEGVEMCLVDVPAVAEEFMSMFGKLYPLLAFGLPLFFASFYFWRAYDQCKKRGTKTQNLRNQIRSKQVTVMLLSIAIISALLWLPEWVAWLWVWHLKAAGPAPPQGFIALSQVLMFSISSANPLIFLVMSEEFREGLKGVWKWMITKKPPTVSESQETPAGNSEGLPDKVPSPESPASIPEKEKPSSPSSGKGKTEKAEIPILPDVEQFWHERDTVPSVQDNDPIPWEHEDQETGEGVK
# GPR151 conf act – human GPR151 activation, confirmation screen | shares compounds with GPR151 activ | 6,700 tested, under 10 active | GPR151 PathHunter beta-arrestin cells, luminescence, 90 min; % of EA-reagent control over plate median | AID 1508609 | activation, % at 11.2 µM;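 active means mean percent activation across replicates above the confirmation screen cutoff of 4.91%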
# GPR119 counter – activates human GPR119 in a GPR151 counter-screen; shares compounds with GPR151 activ; GPR119 PathHunter beta-arrestin cells, luminescence, 90 min; 0 = compound-well median, 100 = enzyme-acceptor control; activation, % at 11.2 µM; 6,700 compounds, 0.3% hits; AID 1508611;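 active means mean percent activation in the counterscreen above 29.09%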;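 further: counterscreen on off-target GPR119 to flag nonselective hits from the GPR151 activator screen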
# Starred values were filed as active, the others as inactive; · = no result shown.
SMILES,TEAD-YAP block,MITF inh,FBW7 act,GPR151 activ,GPR151 conf act,GPR119 counter
Cc1ccc(C)c(NC(=O)CN2CCC(c3nc4ccccc4[nH]3)CC2)c1,-12,-7,0,6.0*,1,3
CCOC(=O)c1ccc(COC(=O)c2cc(Br)ccc2NC(C)=O)cc1,-13,-1,0,6.3*,0,-1
COc1cccc(NC(=O)NCCCNc2nc3cc4c(cc3cc2C#N)OCO4)c1,-4,-2,0,0,·,·
O=[N+]([O-])c1ccc2nonc2c1NC1CCCCC1,6,4,0,-1,·,·
O=C(OCCN1CCOCC1)c1cccc(Br)c1,-28,-3,0,8.3*,-1,-12
CC(NC(=O)CCn1c(=O)[nH]c2ccsc2c1=O)C12CC3CC(CC(C3)C1)C2 (centres undefined),6,2,0,12*,0,13
Cn1cccc1-c1nc2ccc(N)cc2[nH]1,-21,13,0,6.3*,-1,-16
Cc1cc(C)c(S(=O)(=O)Nc2cc3c4c(c2)CC(=O)N4CCC3)c(C)c1,5,2,0,5.0*,0,-3
FC(F)(F)Oc1ccc(-c2cnc(N3CCOCC3)nc2)cc1,-49,-4,0,-3,·,·
C=CCn1c2cc(C)sc2c2cnn(C(C)C)c(=O)c21,6,-10,0,2,·,·
Cc1nc2ccccc2c2oc(C(=O)NC(C)CCc3ccco3)cc12 (centres undefined),7,3,0,-1,·,·
CC(=O)c1ccc(NC(=O)NS(=O)(=O)c2ccc(C)cc2)cc1,-6,0,0,5.4*,0,7
CCc1nnc(NC(=O)/C=C/c2ccco2)s1,-34,0,0,1,·,·
Cc1cc(OC(C)C(=O)NNC(=O)Nc2cccc(Cl)c2Cl)ccc1[N+](=O)[O-] (centres undefined),-6,19,0,6.1*,0,4
COCCCNC(=O)c1ccc(CNC(=O)c2ccc3c(c2)OCO3)cc1,3,5,0,5.7*,-1,-5
C/C(=N/NC(=O)c1cccc(Cl)c1)c1ccc([N+](=O)[O-])o1,-43,15,0,5.7*,0,3
FC(F)(F)c1cccc(NC(=S)N2CCSC2c2ccc(Br)cc2)c1 (centres undefined),-5,-12,0,6.4*,1,-2
CCOC(=O)C1(Cc2cccc(OC)c2)CCN(Cc2c(C)nc3sccn23)CC1,26,12,0,1,·,·
Cn1c2ccccc2c(=O)c2c(=O)n(Cc3ccccc3)c(-c3ccco3)nc21,4,-2,0,0,·,·
CSc1nnc(C(C)(C)C)c(=O)n1/N=C/c1ccccc1[N+](=O)[O-],6,11,0,0,·,·
CCCCn1nnnc1SCC(=O)NNC(=O)c1ccco1,12,13,0,5.9*,1,4
COc1cccc(C2=CC(c3ccc(OC(F)F)cc3)n3ncnc3N2)c1 (centres undefined),-52,3,1,-1,·,·
Cc1ccc(NC(=S)N(Cc2ccccc2)Cc2cccs2)cc1,-10,13,0,2,·,·
O=C(CC1(CC2=NS(=O)(=O)c3ccccc3N2)CCCC1)n1ccnc1,-9,3,0,1,·,·
CC(=O)c1ccc(NC(=O)Nc2ccc(CC(=O)O)cc2)cc1,-3,-3,0,6.6*,0,9
SMILES,TEAD-YAP block,MITF inh,FBW7 act,GPR151 activ,GPR151 conf act,GPR119 counter
O=C(C1CCCO1)N(c1ccc(Cl)cc1)C1C=CS(=O)(=O)C1 (centres undefined),-9,10,0,9.6*,0,2
CCN(CC)C(=O)/C(=C\c1ccco1)NC(=O)c1ccc(C)cc1,7,8,0,0,·,·
O=C(c1nc2sccn2c1CN1CCC(c2ccc(F)cc2)C1)N1CCCCC1 (centres undefined),7,5,0,-1,·,·
Cc1ccc(C(=O)NC(C)C2CC3CCC2C3)cc1 (centres undefined),-12,0,0,10*,1,3
CCC(CC)NC(=O)CN1C(=O)NC(CC(C)C)C1=O (centres undefined),-1,2,0,1,·,·
CCNC(=O)c1ccc(Br)c(S(=O)(=O)N2CCOCC2)c1,-10,-7,0,1,·,·
CC(=O)Nc1ccc(-c2nc3ccc(C)cc3[nH]2)cc1,10,2,0,-3,·,·
COc1ccc(-c2ncccc2O)cc1,-44,11,2,5.2*,0,-2
CCOC(=O)CSc1nnc(CNC(=O)c2ccc(OC)cc2)n1CC,5,16,0,0,·,·
C/C(CC(=O)Nc1ccc(F)cc1)=N\NC(=O)c1ccc(I)cc1,-17,-7,0,0,·,·
Cc1cccc2c1[nH]c1nc(N/N=C\c3ccccc3O)nnc12,-5,12,0,5.0*,1,3
COc1cccc(CN2CCN(S(C)(=O)=O)CC2)c1,12,-4,0,1,·,·
COCC(C)NC(=O)c1ccc(OC2CCN(Cc3ccccn3)CC2)cc1 (centres undefined),2,-3,0,5.8*,0,-7
O=C(Cc1cc(=O)[nH]c(=O)[nH]1)NCc1ccc2c(c1)OCO2,2,10,0,8.6*,0,5
COc1ccc(NC(=O)Nc2ccc(C(=O)N3CCCCC3)cc2)cc1,-4,14,1,12*,1,3
COC(=O)CSc1nc2ccccc2n1CC(=O)NC1CCCC1,0,13,0,-1,·,·
Cc1[nH]n(-c2ccccc2)c(=S)c1/C=N/c1ccccn1,6,-8,0,5.9*,0,5
CCOc1cc(C)c(S(=O)(=O)N2CCCC2)cc1C,-5,-32,0,6.7*,0,-3
COCCNC(=O)/C(C#N)=C/c1c(Oc2cccc(C)c2)nc2c(C)cccn2c1=O,4,0,0,6.1*,1,1
COc1ccc(-n2c(/C=C3\C(=O)Nc4ccc(C)cc43)nc3ccccc3c2=O)cc1,-2,7,0,-2,·,·
O=C(NC1c2ccccc2-c2ccccc21)c1ccccc1,-2,-18,0,0,·,·
Oc1ccc(CCNc2nc(Nc3ccc(C(F)(F)F)cc3)nc3c2ncn3-c2ccsc2)cc1,25,0,0,-1,·,·
